# PNC inhibitor – perinucleolar compartment assembly inhibition; PC3M PTB-GFP, PNC prevalence imaging, 16 h; active compounds read low; activity change (PNC), negative = inhibition, % at 10 µM; hit rate 3.1% among 140,000;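 active = readout at or below -70, meaning at least 70% loss of cells showing the perinucleolar compartment, a nuclear body marking cancer cells; inconclusive = readout between -30 and a set limit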
#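 Read-out is percentage of cells bearing a perinucleolar compartment, from automated 20x imaging of fixed, Hoechst-stained PC3M PTB-GFP cells. Cells were seeded 4 h, then exposed 16 h to compound (23 nl of library stock) in duplicate plates.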
# HTT ATP protect – Huntington cell model cytoprotection by ATP luminescence; Potency, µM (titrated, usually from 56.4 µM), hits mostly activators; PC12 HTT-Q103 induced, cytoprotection, ATP luminescence, 40 h; hit rate 0.14% among 230,000; AID 1471; also: nearly all actives have a fitted effect of over 45% in size
#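 Huntington model: PC12 line, ecdysone-inducible HTTQ103 exon1–GFP, tebufenozide 100 nM. Test articles in a dose series. Endpoint luminescence from cellular ATP.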
# HTT aggregate – inhibitors of mutant huntingtin aggregate formation in PC12 cells; Potency, µM (top dose mostly 46.1 µM), usual class: inhibitors; AID 1688; PC12 HttQ103-GFP aggregates, Acumen cytometry, 40 h; hit rate 1.1% among 220,000; also: nearly all actives have a fitted effect of over 60% in size
#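 PC12 cells with ecdysone-inducible HTT exon1 Q103-GFP, induced by 100 nM tebufenozide, given compounds in a concentration series. GFP aggregates (1–25 um, 6 SD above background) counted in lysates by laser-scanning cytometry, 488 nm excitation.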
# IMPase inh – cell-permeable inhibitors of inositol monophosphatase (IMPase); AID 901; P97697; inhibition (IP1 accumulation), % at 46.1 µM; 120,000 tested, under 10 active; CHO-M1 cells, IP1 accumulation, HTRF TR-FRET ratio; active = well fitted curve in the direction sought with a large enough effect in the signal ratio, not every such curve was filed as active; inconclusive = small, poorly fitted or top-dose-only effect, or a change in a side signal; inactive = no such curve, though single readings can be large or run the other way; the % refers to the signal ratio;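 also: cells stimulated with carbachol in lithium chloride buffer; higher means more IMPase inhibition seen as more IP1 and lower FRET ratio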
# Target sequence (P97697 whole entry, looked up): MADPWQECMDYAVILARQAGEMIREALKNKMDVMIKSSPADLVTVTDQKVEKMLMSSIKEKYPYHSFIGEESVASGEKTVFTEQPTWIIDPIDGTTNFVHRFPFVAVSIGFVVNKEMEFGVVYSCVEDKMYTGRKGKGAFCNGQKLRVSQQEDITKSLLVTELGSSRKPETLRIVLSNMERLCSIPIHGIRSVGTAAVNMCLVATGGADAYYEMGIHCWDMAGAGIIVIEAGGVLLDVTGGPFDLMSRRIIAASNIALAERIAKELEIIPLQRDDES
#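 The IP-One HTRF competitive assay in carbachol-stimulated CHO-M1 cells quantifies cellular IP1. Compounds spanned up to 46 uM final, and activity is expressed as AC50 from concentration-response fits of the ratio and donor data.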
# 12-hLO inh – blocks human 12-lipoxygenase activity; P18054; purified 12-hLO, xylenol orange hydroperoxide absorbance; Potency, µM (series often up to 57.1 µM), actives largely listed as inhibitors; hit rate 0.12% among 150,000; also: nearly all actives have a fitted effect of over 55% in size
#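 150 nM 12hLO, 25 mM Hepes pH 7.0 + 0.01% Triton X-100; cpd preinc 15 min RT; 40 uM arachidonic acid, 30 min RT; Fe-XO 30 min; A573/A405 ratio as read-out.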
# NPSR antag – blocks cAMP signaling of the human neuropeptide S receptor; Q6W5P4; Potency, µM (series often up to 38.3 µM), hits mostly inhibitors; hit rate 1% among 220,000; CHO-NPSR cells, cAMP TR-FRET, antagonist mode; also: nearly all actives have a fitted effect of over 50% in size
# Target sequence (Q6W5P4 whole entry, looked up): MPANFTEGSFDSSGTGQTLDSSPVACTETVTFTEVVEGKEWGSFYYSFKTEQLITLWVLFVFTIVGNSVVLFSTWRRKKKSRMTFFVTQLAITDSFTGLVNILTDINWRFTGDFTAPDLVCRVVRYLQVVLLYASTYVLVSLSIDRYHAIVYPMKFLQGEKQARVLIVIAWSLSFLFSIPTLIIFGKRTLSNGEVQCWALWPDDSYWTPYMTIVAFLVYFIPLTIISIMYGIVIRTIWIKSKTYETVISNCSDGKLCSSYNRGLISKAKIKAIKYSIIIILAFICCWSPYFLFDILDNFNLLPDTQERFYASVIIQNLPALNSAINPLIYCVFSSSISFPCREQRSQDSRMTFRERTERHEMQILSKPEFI
# Hits are given with their value; n = inactive; u = inconclusive; x = no result given; [ ] = remark or other dose. The list is not random: actives were taken first. Their share in the collection is about 3.3%. Unless noted, calls follow the shape of the dose curve; as a rule, active = well fitted curve in the direction sought with a large enough effect; inconclusive = small, poorly fitted or top-dose-only effect, or another doubt; inactive = no such curve, though single readings can be large; an effect the other way counts as inactive or inconclusive.
SMILES,PNC inhibitor,HTT ATP protect,HTT aggregate,IMPase inh,12-hLO inh,NPSR antag
Cc1nnc(SCC(=O)Nc2nsc(-c3ccccc3)n2)s1,u,n[0.074 µM],12.6µM,n,n,n
COC(=O)c1cn(NC(=O)c2cnccn2)c(=O)c2ccccc12,n,n,8.9µM,n,n,n
CCC(C)NC(=S)N1CCN(Cc2ccccc2)CC1 (stereo not drawn),x,x,0.56µM,x,x,n
CC(C)CC(N)C(=O)NC(C)C(=O)O (stereo not drawn),x,x,x,x,n,x
Cc1ccc(CNC(=O)C(Cc2ccccc2)NS(=O)(=O)c2ccc(Br)s2)cc1 (stereo not drawn),n,x,25µM,x,n,n
CCn1c(C)nc2cc(S(=O)(=O)C(F)(F)C(F)C(F)(F)F)ccc21 (stereo not drawn),n,n,7.1µM,n,n,n
Fc1ccccc1NC(=S)NCCc1ccccc1,u,n,n,n,n,n
O=C1CC(N2CCOCC2)C(=O)N1c1ccccc1Cl (stereo not drawn),-94,n[10 µM],n,n,n,n
O=C(/C=C1\NC2(CCCC2)Cc2ccccc21)C(=O)N/N=C/c1ccc(O)c(O)c1,n,x,n,x,0.89µM,13µM
COCCCn1c(SCc2cccc(C(F)(F)F)c2)nc2cc(OC)c(OC)cc2c1=N,-106,n,n,n,n,u
Cc1noc(C)c1C(=O)N1CCC2(CCCN(c3ncccn3)C2)CC1,x,n,x,x,n,x
Cc1nc(-c2ccccc2)cc(N2CCCC2)n1,n,n[10 µM],n,n,n,n
CCN1C(=O)C=CC1=O,x,n[1.9 µM],x,n,n,u
CN1CCN(C(=O)C2CCCCC2)CC1,x,u,n,x,x,x
O=c1c(-c2cccs2)nc2cnc(N3CCOCC3)nc2n1Cc1cccs1,x,n,x,x,x,x
Cc1cc(C)cc(-n2c3nc4ccccc4nc3c3c(=O)n(Cc4ccco4)cnc32)c1,u,n[10 µM],n,n,n,10µM
CCC(C)C(=O)OC1CCC=C2C=CC(C)C(CCC3CC(O)CC(=O)O3)[C@@H]21 (stereo partly drawn),x,n,n,x,n,x
O=C1C(SCCO)=C(SCCO)C(=O)c2ccccc21,x,n,x,n,u,13µM
Cc1ccc(S(=O)(=O)N2c3ccccc3CC2C)cc1 (stereo not drawn),x,n[10 µM],n,x,x,n
COc1ccc(C2c3sc(=O)[nH]c3SC3C4CCC(C4)C23)cc1OC (stereo not drawn),n,n[10 µM],n,n,n,7.9µM
C[C@H]1[C@H](C)CC[C@]2(C(=O)O)CC[C@]3(C)C(=CCC4[C@@]5(C)CC[C@H](O)C(C)(C)[C@@H]5CC[C@]43C)[C@H]12 (stereo partly drawn),x,n[1.9 µM],x,n,n,x
CCCOC(=O)c1c(NC(=O)c2nc3ncccn3n2)sc(C(=O)OCC)c1C,x,x,x,n,x,x
COc1cc2c(Nc3ccc(Br)cc3F)ncnc2cc1OCC1CCN(C)CC1,x,n,13µM,x,x,x
CCCS(=O)(=O)N1CCN(C(=O)COc2ccccc2)CC1,u,n,n,n,n,n
CC(=O)N(Cc1ccccc1)c1ccc(C(=O)O)cc1,-85.0,n,n,n,n,n
SMILES,PNC inhibitor,HTT ATP protect,HTT aggregate,IMPase inh,12-hLO inh,NPSR antag
C=CCC1C=CC(Oc2ccc(OC)cc2)C(COC(=O)c2ccc(Br)cc2)O1 (stereo not drawn),x,n[10 µM],x,x,x,x
O=C1OC2(c3ccc(O)cc3Oc3cc(O)ccc32)c2c1c(-c1ccccc1)c(-c1ccccc1)c(-c1ccccc1)c2-c1ccccc1,x,n[10 µM],x,x,u,x
O=C(CSCc1ccc(C(=O)O)cc1)Nc1ccc2ccccc2c1,x,x,40µM,x,x,n
COc1ccc(-c2nc3n(n2)C(c2ccccc2OC)C(C(=O)Nc2cccnc2)=C(C)N3)cc1 (stereo not drawn),x,x,x,n,x,x
CCOC(=O)c1ccc(NC(=O)C(Cc2ccccc2)NS(=O)(=O)c2ccc(Br)s2)cc1 (stereo not drawn),x,x,x,n,x,x
Cc1cccc(N(CC(=O)NCc2ccccc2)C(=O)Cn2nnc(-c3ccc(C)o3)n2)c1,-83.8,n[10 µM],n,n,n,n
Cc1ccc2nc(NCc3ccccc3)[nH]c2c1,-103.2,n,u,n,n,n[7.67 µM]
O=C(N/N=C/c1c(O)n(-c2ccccc2Cl)c(=O)c2ccccc12)C1COc2ccccc2O1 (stereo not drawn),n,n[10 µM],13µM,n,n,n
CC(=O)Nc1cnc(NC(=O)c2cccc(F)c2)cc1C,u,n[10 µM],n,n,n,n
C=CCc1c(OC(C)=O)c2ccccc2n(C)c1=O,-106.2,n[10 µM],n,x,n,n
O=C1c2ccc([N+](=O)[O-])cc2C(=O)N1c1ccc(Cl)cn1,x,n[10 µM],n[9.22 µM],x,x,n
O=c1c2oc3ccccc3c2[nH]c(=S)n1-c1ccc(F)cc1,x,n,n,x,x,10µM
CC(C)(C)c1ccc(CN2N=Nc3ccccc3S2(=O)=O)cc1,n,n,n[9.22 µM],n,n,10µM
CCCCCn1ccc(=O)c2c(C(F)(F)F)nccc21,n,n[10 µM],11µM,x,n,n
Cc1onc(-c2c(F)cccc2Cl)c1C(=O)NCCc1ccc(S(N)(=O)=O)cc1,-94.7,n,n,n,n,n
S=C(NCCc1ccc(Cl)cc1)Nc1ccc(Cl)cc1Cl,n,n[10 µM],u,n,11µM,n
COc1ccc(Cn2c(SCc3cc(C)ccc3C)nc3cc(OC)c(OC)cc3c2=N)cc1,-114,n[10 µM],3.2µM,n,n,n
Cc1nnc2n1N=CC=C(c1ccccc1)S2,n,15.8µM,x,n,n,n
CC1CCCCN1C(=O)CSc1nc2cc3c(cc2c(=O)n1Cc1ccc2c(c1)OCO2)OCO3 (stereo not drawn),-87,n[0.074 µM],n,n,n,n
CC1=C(C(=O)OCc2ccccc2)C(C2CC2)NC(=O)N1CCCCCC(=O)O (stereo not drawn),x,n,x,x,n,x
COc1ccc(CCNS(=O)(=O)c2ccc(C3CNC(=O)C3)cc2)cc1OC (stereo not drawn),-119,n,n,n,n,n
CN1Cc2c(N3CCOCC3)nc3sc(C(=O)c4ccccc4)c(N)c3c2CC1(C)C,x,n[10 µM],n[9.22 µM],x,x,13µM
O=C(CON=C1c2ccccc2-c2ccccc21)NC12CC3CC(CC(C3)C1)C2,n,n[10 µM],11.2µM,x,n,n
O=C1CS/C(=N/N=C/c2ccccc2OS(=O)(=O)c2ccccc2)N1,u,x,u,x,n,n
COc1ccc(C2CC(=O)N(C)c3ccccc3S2)cc1 (stereo not drawn),x,n,n,x,x,n
SMILES,PNC inhibitor,HTT ATP protect,HTT aggregate,IMPase inh,12-hLO inh,NPSR antag
Cc1ccc(-c2nnc(Nc3ccc(O)cc3)c3ccccc23)cc1S(=O)(=O)N1CCN(C)CC1,x,x,x,n,x,x
O=C(O)C1Cc2c([nH]c3ccccc23)C(c2ccccc2)N1 (stereo not drawn),x,n[10 µM],x,x,x,x
CCOC(=O)c1sc2nc(N3CCOCC3)c3c(c2c1N)CC(C)(C)N(C)C3,n,n,x,n,n,n
O=C(COc1ccccc1)NNc1c2ccccc2nc2ccccc12,n,n[10 µM],n,n,n,10µM
O=C(NC(=S)Nc1cccc2[nH]ncc12)c1ccccc1,x,n,10µM,x,x,u
CCc1nnc(NC(=O)C2CCN(S(=O)(=O)Cc3ccccc3)CC2)s1,-100,n[10 µM],n,n,n,n
CCOC(=O)c1c(NC(=O)/C=C/c2ccc(OCC)cc2)sc2c1CCC2,x,x,x,n,x,x

# Screening data deposited in PubChem BioAssay by National Center for Advancing Translational Sciences (NCATS).
